Screens as filed in PubChem BioAssay.
AMPAR-TARP mod = modulators of AMPA receptor GluA2-stargazin complexes | O88602+P19491 | 3.5% of 40,000 active | HEK293 GluA2+stargazin, membrane potential dye (FDSS), glutamate EC50; hits were called plate by plate, in both directions | calls only at 30 µM | AID 1259245;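 active means any of four per-well response measures lying three or more SD from its plate-wide compound average, in either direction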
GIRK2 activator = Activators of human GIRK2-containing channels. HEK293 GIRK2/NPY4 cells, thallium flux fluorescence. activation (% efficacy), % for hits at 37.5 µM. P48051. 34,000 tested, under 10 active;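 active means primary screen hit, no activity in plain HEK293 cells, and in GIRK2-only cells above 5% efficacy rising with concentration; inactive means the rest, including fluorescent compounds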;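 further: efficacy is normalized control-subtracted fluorescence 15 s after thallium addition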
Target sequence (P48051 whole entry, looked up): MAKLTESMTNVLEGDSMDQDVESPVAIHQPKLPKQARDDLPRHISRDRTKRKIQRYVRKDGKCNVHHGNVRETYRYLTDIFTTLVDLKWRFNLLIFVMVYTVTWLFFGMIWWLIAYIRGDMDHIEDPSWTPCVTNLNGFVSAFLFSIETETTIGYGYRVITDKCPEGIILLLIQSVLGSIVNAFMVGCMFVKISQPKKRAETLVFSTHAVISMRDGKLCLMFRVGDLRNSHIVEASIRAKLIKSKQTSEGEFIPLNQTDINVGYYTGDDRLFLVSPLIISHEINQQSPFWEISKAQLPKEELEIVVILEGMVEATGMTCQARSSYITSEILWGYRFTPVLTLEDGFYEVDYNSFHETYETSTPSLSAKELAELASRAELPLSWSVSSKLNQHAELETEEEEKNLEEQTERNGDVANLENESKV
Calls only; – = inactive; · = no result shown; + = active, no number. Many of the other results were omitted from the sample, so hits are more common in it than they were.

SMILES | AMPAR-TARP mod | GIRK2 activator
COc1cccc2sc(N(Cc3ccccn3)C(=O)c3cc(C)nn3C)nc12 | – | –
COC(=O)c1ccc2nc(NC(=O)C3CCCCC3)sc2c1 | – | –
CCc1ccc(S(=O)(=O)Nc2ccc3c(c2)N(C(=O)C2CCCC2)CC3)s1 | – | –
COc1cc(NC(=O)CSC2=NC(C)(C)N=C2c2ccccc2)cc(OC)c1 | – | –
CC(=O)Nc1ccc(NC(=O)CSc2nc(=O)n(CCCO)c3c2CCCC3)cc1 | – | –
CCC(C(=O)NCC#CCN1CCc2ccccc2C1)c1ccccc1 (centres undefined) | – | –
CCOC(=O)CNC(=O)CSc1ccnc2c1c(=O)n(C)c(=O)n2C | – | –
COc1ccccc1CNC(=O)CCc1csc(NC(=O)c2ccc(Cl)cc2)n1 | + | –
COc1ccc(S(=O)(=O)NCC2CCN(C3CCCC3)CC2)cc1 | – | –
COc1ccc2nc(-c3ccc(C)c(NS(=O)(=O)c4ccc(C)c(C)c4)c3)cn2n1 | · | –
Cc1ccsc1C(O)CNC(=O)CSCc1ccccc1 (centres undefined) | – | –
Cc1ccc(S(=O)(=O)N(C)c2ccsc2C(=O)n2nc(C)cc2C)cc1 | – | –
O=C(CCCc1ccccc1)NCC#CCN1CCc2ccccc2C1 | + | –
CCc1ccc(NCc2cc3cc4c(cc3n(CC(=O)Nc3cc(C)ccc3C)c2=O)OCCO4)cc1 | – | –
COc1ccccc1/C=C(\C#N)C(N)=C(C#N)C#N | + | –
COc1cc([N+](=O)[O-])ccc1NC(=O)c1ccc(=O)n(Cc2ccccc2Cl)c1 | – | –
COc1ccc(CCNC(=O)Nc2ccc3c(c2)N(S(=O)(=O)c2ccccc2)CCC3)cc1 | + | ·
O=C(Nc1ccccc1)Nc1ccc2c(c1)N(C(=O)c1ccccc1)CCC2 | · | –
O=C(/C=C/c1ccc2c(c1)OCO2)Nc1ccc2c(c1)CN(C(=O)C1CC1)CC2 | – | –
CCOC(=O)N1CCC(NC(=O)c2cc(-c3cccc(OC)c3)nn2C)CC1 | – | –
Cc1cc(C)c2sc(NC(=O)c3ccnn3C)nc2c1 | · | –
CCCn1c(C2CC(=O)N(c3ccc(C)c(Cl)c3)C2)nc2ccccc21 (centres undefined) | – | ·
CNC(=O)/C(C#N)=C1\SC(Cc2ccc(C)c(Cl)c2)C(=O)N1c1cccc(OC)c1 (centres undefined) | – | –
COc1ccc2nc(-c3ccc(C)c(NS(=O)(=O)c4ccc(C(C)=O)cc4)c3)cn2n1 | + | –
COc1cc(C(=O)Nc2nnc(-c3ccc(C)cc3C)o2)cc(OC)c1OC | – | ·
SMILES | AMPAR-TARP mod | GIRK2 activator
Cc1cc(C)c(NC2=C/C(=N/S(=O)(=O)c3cccs3)c3ccccc3C2=O)c(C)c1 | + | ·
CS(=O)(=O)N1CCCc2cc(NC(=O)COc3ccc(Cl)cc3)ccc21 | – | ·
COCCCNC(=O)c1nn(-c2ccc(F)cc2)cc1OC | – | –
COc1ccccc1OCC(O)CN1CC(C)CC(C)C1 (centres undefined) | – | –
COc1ccc(OC)c2sc(NC(=O)c3ccnn3C)nc12 | + | ·
COc1ccc(S(=O)(=O)NCc2ccccc2)cc1N(C)S(=O)(=O)c1ccc(Cl)cc1 | + | ·
Cn1c(=O)c2c(SCCN3CCCC3)ccnc2n(C)c1=O | + | –
O=C(Nc1nc2ccccc2s1)c1ccc(=O)n(Cc2cccc([N+](=O)[O-])c2)c1 | – | –
COc1cn(-c2ccc(F)cc2)nc1C(=O)NCCCn1ccnc1 | + | –
Cc1ccc(N2CC(C(=O)NCC3(c4cccs4)CCOCC3)CC2=O)cc1 (centres undefined) | – | –
COCCN1CCC(CNC(=O)C2CCN(S(C)(=O)=O)CC2)CC1 | · | –
O=S(=O)(NCCOc1ccc(-c2ccc(F)cc2)nn1)c1ccc(Cl)cc1 | – | –
Cc1cc(NC(=O)c2ccc([N+](=O)[O-])c(C)c2)ccc1N1CCCCC1=O | – | –
COCCCNC(=O)C(=O)Nc1c2c(nn1-c1ccc(Cl)cc1)CS(=O)(=O)C2 | – | ·
COC(=O)CSc1nc(-c2ccc(F)cc2)cc(C(F)(F)F)n1 | + | ·
COc1cccc(C(=O)Nc2nc3ncccc3cc2-c2ccccc2)c1 | + | –
O=C(NC1CCCCC1)N(CCc1ccccc1)Cc1ccccn1 | – | –
N#C/C(=C\N1CCN(Cc2ccc3c(c2)OCO3)CC1)C(=O)NCc1ccccc1 | – | –
O=C(Nc1cccc(-c2cnc3n2CCC3)c1)c1ccc(Br)o1 | + | –
O=C(CC1C(=O)NCCN1C(=S)NC(=O)c1sc2ccccc2c1Cl)OCC1CCCO1 (centres undefined) | – | ·
CCN1CCN(c2nc3c(c(=O)[nH]c(=O)n3C)n2CCCOc2ccccc2)CC1 | + | ·
COc1ccc(C2(CNC(=O)c3ccc(Cl)c(Cl)c3)CCOCC2)cc1 | + | ·
COc1ccc(OC)c(NC(=O)CCc2c(C)nn(-c3nc(C)cc(=O)[nH]3)c2C)c1 | – | –
Cc1cccc(Cn2c(C3CC(=O)N(Cc4ccc(F)cc4)C3)nc3ccccc32)c1 (centres undefined) | – | ·
COC(=O)Cn1c(=O)c2c(nc3n(-c4cccc(OC)c4)c(C)cn23)n(C)c1=O | – | ·
COC(=O)NCCc1nc2ccccc2n1Cc1c(F)cccc1Cl | + | ·
O=C(Nc1ccc(F)c([N+](=O)[O-])c1)c1ccc(=O)n(Cc2c(F)cccc2Cl)c1 | – | –
CS(=O)(=O)c1ccc2nc(NC(=O)CCN3C(=O)c4ccccc4S3(=O)=O)sc2c1 | – | –
